Values without a mark were called inactive. The call rests on the fitted dose curve; in most records, active means well fitted inhibition curve with a large enough effect; inconclusive means small, poorly fitted or top-dose-only effect; inactive means no such curve, though single readings can be large or run the other way. Records with an inconclusive call do not appear.
Test: qHTS assay for measurement of the activity of small molecule inhibitors on Zika virus induced Caspase-3 activity in human iPSC derived neural progenitor cells (hNPCs) (AID 1224857); further: % of control where 0% means no effect; nearly all actives have a fitted effect of over 65% in size
Conditions: hNPCs ZIKV-induced caspase-3/7, Caspase-Glo luminescence, 6 h; series mostly up to 45.7 µM; activity change, negative = inhibition: at the top concentration
Method in brief: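 hNPCs seeded 350 cells/well, cultured 16–20 h; compounds added 1 h before ZIKV (2 FFU/cell), 37 C 6 h. Caspase-Glo 3/7 luminescence after 30 min RT; % inhibition from induction scaled to uninfected (0%) and infected (100%) wells.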

SMILES | activity change, negative = inhibition [%]
OCCOCCN1CCN(C(c2ccccc2)c2ccc(Cl)cc2)CC1 (centres undefined) | 13.4
CN(C)CCCOC1(Cc2ccccc2)CCCCCC1 | 16.7
CCN(CC)CCN | -8.8
C[C@H](N)C(=O)N[C@@H](C)C(=O)NC1[C@H]2CN(c3nc4c(cc3F)c(=O)c(C(=O)O)cn4-c3ccc(F)cc3F)C[C@@H]12 (some centres undefined) | -6.65
CN(C)CCN1CCN(c2cccc(Cl)c2)C1=O | 24.4
CCC[C@H](N[C@@H](C)C(=O)N1[C@H](C(=O)O)C[C@@H]2CCCC[C@@H]21)C(=O)OCC | -15.5
CC(=O)Oc1ccc(C2(c3ccc(OC(C)=O)cc3)Oc3ccccc3NC2=O)cc1 | -1.35
Nc1ncnc2c1ncn2Cc1c(F)cccc1Cl | -3.64
COc1c(C)c2c(c(O)c1C/C=C(\C)CCC(=O)OCCN1CCOCC1)C(=O)OC2 | -6.67
CC(=O)N1CCN(c2ccc(O)cc2)CC1 | 5.97
COc1ccc2c(c1)c(CC(=O)OC/C=C(\C)CC/C=C(\C)CCC=C(C)C)c(C)n2C(=O)c1ccc(Cl)cc1 | -5.98
CCCOc1ccc2c(c1)CC[C@@H]1[C@@H]2CC[C@]2(C)C(OC)CC[C@@H]12 (some centres undefined) | 8.24
CC[N+]1(CC)CCC(=C(c2ccccc2)c2ccccc2)C1C (centres undefined) | 4.34
O=C1[C@@H]2[C@H]3CC[C@H](C3)[C@@H]2C(=O)N1CCCCN1CCN(c2ncccn2)CC1 | -8.06
CCOC(=O)NNc1nncc2ccccc12 | -1.3
O=C1NC(c2ccccc2)(c2ccccc2)C(=O)N1COP(=O)(O)O | -4.46
CC(CC1c2ccccc2CCc2ccccc21)CN(C)C (centres undefined) | -4.36
C[C@H]1C[C@@H]2[C@H]([C@@H](O)C[C@@]3(C)[C@H]2CC[C@]3(O)C(=O)CO)[C@@]2(C)C=CC(=O)C=C12 | 6.04
CC(C)NC(=O)c1ccc(C=O)cc1 | 22.2

SMILES | activity change, negative = inhibition [%]
CCc1cccc2c(CCO)c[nH]c12 | -9.75
CN(C)[C@@H]1C(=O)C(C(N)=O)=C(O)[C@@]2(O)C(=O)C3=C(O)c4c(O)cccc4C[C@H]3C[C@@H]12 | -0.0853
CC(C)(C)c1cc(C=O)cc(C(C)(C)C)c1O | -8.92
Cc1cc(O)c(C)c(C)c1O | -4.28
CC(C)(Oc1ccc(Cl)cc1)C(=O)OCCCOC(=O)C(C)(C)Oc1ccc(Cl)cc1 | 28.9
CC(=O)c1cc2ccccc2s1 | 4.63
CC1(C)O[C@@H]2C[C@H]3[C@@H]4C[C@H](F)C5=CC(=O)C=C[C@]5(C)[C@@]4(F)[C@@H](O)C[C@]3(C)[C@]2(C(=O)CO)O1 | -2.99
O=C(O)Cn1cnnn1 | -15.5
COc1ccc2nc(SCc3ncc(C)c(OC)c3C)[nH]c2c1 | 2.52
CC(C)=CCC/C(C)=C/CC/C(C)=C/C(=O)OCC(=O)[C@@]1(O)CC[C@H]2[C@@H]3CCC4=CC(=O)C=C[C@]4(C)[C@H]3[C@@H](O)C[C@@]21C | 14.7
CC(=O)[C@@]1(O)CC[C@H]2[C@@H]3C[C@H](C)C4=CC(=O)CC[C@]4(C)[C@H]3CC[C@@]21C | -4.1
CCCC(=O)O[C@]1(C(=O)CC)CC[C@H]2[C@@H]3CCC4=CC(=O)CC[C@]4(C)[C@H]3[C@@H](O)C[C@@]21C | 6.25
NC(=O)NS(=O)(=O)c1ccc(Cl)cc1 | 10.8
CCC1(c2cnc[nH]2)Cc2ccccc2C1 | -5.6
Cc1oc(=O)oc1COC(=O)[C@@H]1N2C(=O)[C@@H](NC(=O)[C@H](N)c3ccccc3)[C@H]2SC1(C)C | -17.1
CC(=O)O[C@@H]1CC2C3CCc4cc(OC(=O)c5ccccc5)ccc4C3CCC2(C)[C@H]1OC(C)=O (some centres undefined) | -26.3
C/C(=C1\CCOC(=O)S1)N(C=O)Cc1cnc(C)nc1N | -11.5
CCCc1c2oc(C(=O)O)cc(=O)c2cc2c(=O)cc(C(=O)O)n(CC)c12 | 3.83

Test: qHTS assay for measurement of the activity of small molecule inhibitors on Zika virus induced Caspase-3 activity in human astrocytoma cells (AID 1224859);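 further: plate controls were ZIKV-infected untreated cells for no effect and uninfected cells for full effect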
Conditions: SNB-19 ZIKV-induced caspase-3/7, luminescence, 6 h; series mostly up to 45.7 µM; activity change, negative = inhibition: at the top concentration
Method in brief: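 Luminescence read-out (Caspase-Glo 3/7, 30 min RT) of caspase activity in SNB-19 cells infected 6 h with ZIKV, 2 FFU/cell, after 1 h compound pretreatment; % inhibition from induction normalised to uninfected (0%) and infected (100%) wells.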

SMILES | activity change, negative = inhibition [%]
OCCOCCN1CCN(C(c2ccccc2)c2ccc(Cl)cc2)CC1 (centres undefined) | -0.313
CN(C)CCCOC1(Cc2ccccc2)CCCCCC1 | -1.39
CCN(CC)CCN | -8.17
C[C@H](N)C(=O)N[C@@H](C)C(=O)NC1[C@H]2CN(c3nc4c(cc3F)c(=O)c(C(=O)O)cn4-c3ccc(F)cc3F)C[C@@H]12 (some centres undefined) | -2.79
CN(C)CCN1CCN(c2cccc(Cl)c2)C1=O | 1.36
CCC[C@H](N[C@@H](C)C(=O)N1[C@H](C(=O)O)C[C@@H]2CCCC[C@@H]21)C(=O)OCC | -7.05
CC(=O)Oc1ccc(C2(c3ccc(OC(C)=O)cc3)Oc3ccccc3NC2=O)cc1 | 4.11
Nc1ncnc2c1ncn2Cc1c(F)cccc1Cl | -8.13
COc1c(C)c2c(c(O)c1C/C=C(\C)CCC(=O)OCCN1CCOCC1)C(=O)OC2 | 7.49
CC(=O)N1CCN(c2ccc(O)cc2)CC1 | 3.51
COc1ccc2c(c1)c(CC(=O)OC/C=C(\C)CC/C=C(\C)CCC=C(C)C)c(C)n2C(=O)c1ccc(Cl)cc1 | 0.487
CCCOc1ccc2c(c1)CC[C@@H]1[C@@H]2CC[C@]2(C)C(OC)CC[C@@H]12 (some centres undefined) | -2.39
CC[N+]1(CC)CCC(=C(c2ccccc2)c2ccccc2)C1C (centres undefined) | 7.63
O=C1[C@@H]2[C@H]3CC[C@H](C3)[C@@H]2C(=O)N1CCCCN1CCN(c2ncccn2)CC1 | 11
CCOC(=O)NNc1nncc2ccccc12 | -2.69
O=C1NC(c2ccccc2)(c2ccccc2)C(=O)N1COP(=O)(O)O | 21.9
CC(CC1c2ccccc2CCc2ccccc21)CN(C)C (centres undefined) | 4.4
C[C@H]1C[C@@H]2[C@H]([C@@H](O)C[C@@]3(C)[C@H]2CC[C@]3(O)C(=O)CO)[C@@]2(C)C=CC(=O)C=C12 | 6.42
CC(C)NC(=O)c1ccc(C=O)cc1 | 5.36

SMILES | activity change, negative = inhibition [%]
CCc1cccc2c(CCO)c[nH]c12 | -2.77
CN(C)[C@@H]1C(=O)C(C(N)=O)=C(O)[C@@]2(O)C(=O)C3=C(O)c4c(O)cccc4C[C@H]3C[C@@H]12 | 14
CC(C)(C)c1cc(C=O)cc(C(C)(C)C)c1O | -5.1
Cc1cc(O)c(C)c(C)c1O | -2.82
CC(C)(Oc1ccc(Cl)cc1)C(=O)OCCCOC(=O)C(C)(C)Oc1ccc(Cl)cc1 | -25.5
CC(=O)c1cc2ccccc2s1 | 13.2
CC1(C)O[C@@H]2C[C@H]3[C@@H]4C[C@H](F)C5=CC(=O)C=C[C@]5(C)[C@@]4(F)[C@@H](O)C[C@]3(C)[C@]2(C(=O)CO)O1 | -9.85
O=C(O)Cn1cnnn1 | -0.49
COc1ccc2nc(SCc3ncc(C)c(OC)c3C)[nH]c2c1 | 1.93
CC(C)=CCC/C(C)=C/CC/C(C)=C/C(=O)OCC(=O)[C@@]1(O)CC[C@H]2[C@@H]3CCC4=CC(=O)C=C[C@]4(C)[C@H]3[C@@H](O)C[C@@]21C | -1.56
CC(=O)[C@@]1(O)CC[C@H]2[C@@H]3C[C@H](C)C4=CC(=O)CC[C@]4(C)[C@H]3CC[C@@]21C | 9.52
CCCC(=O)O[C@]1(C(=O)CC)CC[C@H]2[C@@H]3CCC4=CC(=O)CC[C@]4(C)[C@H]3[C@@H](O)C[C@@]21C | 25.7
NC(=O)NS(=O)(=O)c1ccc(Cl)cc1 | 0.861
CCC1(c2cnc[nH]2)Cc2ccccc2C1 | -3.94
Cc1oc(=O)oc1COC(=O)[C@@H]1N2C(=O)[C@@H](NC(=O)[C@H](N)c3ccccc3)[C@H]2SC1(C)C | -13.4
CC(=O)O[C@@H]1CC2C3CCc4cc(OC(=O)c5ccccc5)ccc4C3CCC2(C)[C@H]1OC(C)=O (some centres undefined) | -3.84
C/C(=C1\CCOC(=O)S1)N(C=O)Cc1cnc(C)nc1N | 0.823
CCCc1c2oc(C(=O)O)cc(=O)c2cc2c(=O)cc(C(=O)O)n(CC)c12 | -3.15

— PubChem BioAssay (NCATS)
